# Screening data deposited in PubChem by National Center for Advancing Translational Sciences (NCATS).
# TDP1 inh – inhibitors of human tyrosyl-DNA phosphodiesterase TDP1 | Q9NUW8 | recombinant TDP1, AlphaScreen DNA substrate cleavage | Potency, µM (titrated, usually from 130 µM), inactives show at the top dose activity change, negative = inhibition, most hits filed as inhibitors | hit rate 0.28% among 350,000; further: on the % scale 0 is the no-effect control and ±100 the full control effect; nearly all actives have a fitted effect of over 40% in size
# Target sequence (Q9NUW8 whole entry, looked up): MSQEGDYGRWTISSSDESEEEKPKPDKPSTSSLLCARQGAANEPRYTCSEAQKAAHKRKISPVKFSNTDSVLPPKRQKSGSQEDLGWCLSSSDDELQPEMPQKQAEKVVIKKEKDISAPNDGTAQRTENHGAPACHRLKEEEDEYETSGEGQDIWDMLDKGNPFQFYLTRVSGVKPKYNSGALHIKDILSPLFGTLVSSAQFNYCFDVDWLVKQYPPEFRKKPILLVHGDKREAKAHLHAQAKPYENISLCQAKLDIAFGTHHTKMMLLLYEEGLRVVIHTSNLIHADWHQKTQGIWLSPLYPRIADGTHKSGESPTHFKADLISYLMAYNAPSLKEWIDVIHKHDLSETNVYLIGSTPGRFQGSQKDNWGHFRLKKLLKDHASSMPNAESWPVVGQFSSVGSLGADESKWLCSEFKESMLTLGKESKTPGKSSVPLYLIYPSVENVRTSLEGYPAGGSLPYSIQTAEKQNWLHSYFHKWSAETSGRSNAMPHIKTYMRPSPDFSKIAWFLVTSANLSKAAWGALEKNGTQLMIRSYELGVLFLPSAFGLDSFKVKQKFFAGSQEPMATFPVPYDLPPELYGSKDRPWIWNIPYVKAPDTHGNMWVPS
#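 Compounds were preincubated with Tdp1 (1 nM final) for 15 min at room temperature before substrate (15 nM final) started a 5 min reaction; beads (10 ug/ml final) were then added for 10 min before AlphaScreen detection.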
# ClpP mod – qHTS Assay for Activators of ClpP; ATP-dependent Clp protease proteolytic subunit (Bacillus subtilis (strain 168)), P80244; purified B. subtilis ClpP, FRET peptide cleavage, 20 min; Potency, µM (doses to about 57.5 µM), inactives show at the top dose activity change, negative = active; hit rate 1.9% among 340,000; active means well fitted falling curve with a large enough effect; inconclusive means small, poorly fitted or top-dose-only effect; inactive means no such curve, though single readings can be large or run the other way; further: the source files actives as falling curves though it sought activators and does not explain the sign; nearly all actives have a fitted effect of over 65% in size
#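 ClpP 10 microg/mL final, pH 8 Tris/KCl buffer with BSA, glycerol, Tween-20; compound pinned in; FRET-FV substrate; RT 20 min; Ex320/Em430; ΔFRET vs ADEP 5.8 microM, DMSO, no enzyme.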
# DT40 TDP1 no CPT – qHTS for Inhibitors of human tyrosyl-DNA phosphodiesterase 1 (TDP1): qHTS in cells in absence of CPT; hit rate 15% among 420,000; AID 686978, 2013; DT40 Tdp1-/- hTDP1 cells, no CPT, ATP luminescence, 48 h; Potency, µM (series often up to 46.2 µM), for the others: top-dose activity change, negative = growth inhibition, most hits filed as inhibitors; further: on the % scale 0 is the no-effect control and ±100 the full control effect; nearly all actives have a fitted effect of over 55% in size
#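 DT40 Tdp1-/-;hTDP1 cells, no CPT (DMSO vehicle only), 400 cells/well; compounds pin-transferred; ≥48 hr, 37 °C; CellTiter-Glo 30 min RT dark, luminescence read.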
# TDP1 cell CPT – growth inhibition of DT40 Tdp1-/-;hTDP1 cells with camptothecin (screen for TDP1 inhibitors). chicken DT40 Tdp1-/-;hTDP1 cells + 20 nM CPT, ATP luminescence, 48 h. Potency, µM (titrated, usually from 46.2 µM), without a hit: top-dose activity change, negative = growth inhibition, actives largely listed as inhibitors. hit rate 12% among 420,000; further: on the % scale 0 is the no-effect control and ±100 the full control effect; nearly all actives have a fitted effect of over 55% in size
#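 Chicken DT40 Tdp1-/- cells complemented with human TDP1, 400 cells/well, exposed to compounds plus 20 nM camptothecin for at least 48 h at 37 C; viability read as ATP content by CellTiter-Glo luminescence.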
# Active calls of the source: *; ? = inconclusive; nt = not tested or not shown; [ ] = dose if it differs, or a comment. Compounds with a hit are over-represented: about 17% of the library has one in this group of screens. Unless noted, the call rests on the fitted dose curve; in most records, active means well fitted curve in the direction sought with a large enough effect; inconclusive means small, poorly fitted or top-dose-only effect, or another doubt; inactive means no such curve, though single readings can be large; an effect the other way counts as inactive or inconclusive. Potency means the concentration at half of the fitted maximal effect.
SMILES,TDP1 inh,ClpP mod,DT40 TDP1 no CPT,TDP1 cell CPT
CCCCCCC(=O)NNC(=O)c1c(O)c2ccccc2n(CCC)c1=O,6%,2%,?,?
Cc1ccsc1C(=O)N1CCC1(C)C(=O)Nc1cccc(C#N)c1 (stereo unspecified),nt,-1%,?,?
O=C1COc2ccc(S(=O)(=O)Nc3cccc(Cl)c3)cc2N1,4%,1%,2%,-20%
O=C(NCC(c1ccc(Cl)cc1)N1CCCCC1)c1ccccc1 (stereo unspecified),4%,-3%,15µM*,13µM*
CC(C(=O)Nc1nc2ccccc2s1)n1cc([N+](=O)[O-])cn1 (stereo unspecified),1%,nt,5%,3%
Cc1nc2cnc(N3CCOCC3)nc2n(C[C@H]2CCCO2)c1=O,nt,nt,9%,-5%
O=C(CCCSc1ccccc1)Nc1nc(-c2ccccn2)cs1,9%,1%,16µM*,29µM*
O=C(Nc1ccc(NC(=O)C23CC4CC(CC(C4)C2)C3)cc1)c1cc(F)c(F)cc1Cl,3%,nt,13µM*,?
COCCn1c(=O)c(-c2cccs2)nc2cnc(Oc3ccc(OC)cc3)nc21,nt,nt,26µM*,?
Cc1ccc(-c2nnc(SCC(=O)N/N=C/c3ccc(C)s3)n2-c2ccc(C)cc2)cc1,0%,-1%,29µM*,?
CC(C)Oc1ccc(C(=O)N(Cc2ccc(N(C)C)cc2)Cc2ccco2)cc1,15%,-6%,13µM*,?
C[C@H]1O[C@H](C2CCCC2)CC2=C1C(=O)OC(C)(C)O2,nt,2%,-20%,-1%
CC(=O)NCCn1c(SCc2cc(F)ccc2F)nc2ccccc2c1=O,-3%,-1%,?,?
O=c1c(-c2ccc(Cl)cc2)nc2cnc(N3CCNCC3)nc2n1Cc1cccs1,nt,nt,21µM*,6.5µM*
CCC(C)n1c(SCC(=O)Nc2cc(C(C)(C)C)nn2-c2ccccc2)nc2ccccc2c1=O (stereo unspecified),4%,0%,26µM*,?
O=C(Nc1cccc(F)c1)/C(=C/c1ccco1)NC(=O)c1ccco1,2%,-2%,2%,-14%
CCOC(=O)c1sc(N2C(=O)C(O)=C(C(=O)c3ccc(C)o3)C2c2ccc(OC)c(OC)c2)nc1C (stereo unspecified),2%,1%,?,23µM*
CCN(c1ccccc1)S(=O)(=O)c1ccc(OC)c(NC(=O)Cc2ccccc2OC)c1,-2%,0%,23µM*,23µM*
Cc1ccc(N(CC(=O)N2CCCCCC2)S(C)(=O)=O)c(C)c1,nt,-2%,-14%,-9%
COc1ccc(Cl)cc1NC(=O)Cn1cc(C(=O)c2ccncc2)c(=O)c2cc(C)ccc21,7%,-7%,?,?
c1ccn2cc(-c3ccc4c(c3)OCCO4)nc2c1,5%,4%,26µM*,15µM*
O=[N+]([O-])c1cc(-c2n(-c3ccccn3)c3ccccc3[n+]2-c2ccccn2)ccc1Cl,5%,nt,23µM*,16µM*
CCn1cc(CN2CCCC(C(=O)Nc3cccc(-c4cc5ccccc5[nH]4)c3)C2)c(C)n1 (stereo unspecified),3%[56.1 µM],3%,?,23µM*
Cc1cc(C)c(S(=O)(=O)N2CCN(C(=O)C(C)Cn3cncn3)CC2)c(C)c1 (stereo unspecified),8%,nt,-4%,6%
CCN1C(=O)c2ccccc2S(=O)c2ccc(C(=O)N3CCCCCC3)cc21 (stereo unspecified),3%,1%,?,?
SMILES,TDP1 inh,ClpP mod,DT40 TDP1 no CPT,TDP1 cell CPT
CCCNC(=O)C1(C)CCCN(C(=O)c2ccc3sccc3c2)C1 (stereo unspecified),nt,2%,?,?
COC(=O)c1ccccc1C(=O)c1ccc2c(c1)NC(=O)CO2,6%,-1%,9%,-1%
C[n+]1c2n(c3ccccc31)N=C(c1ccc(-c3ccccc3)cc1)CS2,9%,-1%,0.52µM*,0.58µM*
CCCOC(=O)c1ccc(OCC(O)Cn2c(C)nc3ccccc32)cc1 (stereo unspecified),7%,1%,2.6µM*,2.6µM*
Cc1cccc(CCNC(=O)c2ccc(CSCc3cccc(Cl)c3)o2)c1,-9%,-2%,?,?
COCCCNC(=O)c1cnn(-c2ccccc2Cl)c1C1CCN(C(=O)OC(C)(C)C)CC1,3%,1%,-29%,?
Cn1c(-c2ccccc2)c(C(=O)CCl)c2ccccc21,8%,nt,3.3µM*,2.6µM*
CCCCN(C(=O)c1cc(Cl)nc2ccccc12)c1c(N)n(CCCC)c(=O)[nH]c1=O,-16%,nt,-4%,-28%
Cc1cccc(CNC(=O)c2cc3cc(S(=O)(=O)N4CCCCC4)ccc3n2C)c1,0%,?,18µM*,?
CCCC1C(=O)Nc2ccccc2N1C(=O)c1ccc(C(C)(C)C)cc1 (stereo unspecified),nt,nt,21µM*,?
CC(C)CCN1CCN(CC(c2ccccc2)c2ccccc2)CC1CCO (stereo unspecified),3%,nt,21µM*,23µM*
CCOC(=O)c1ccccc1NC(=O)N1CCc2c(sc(C)c2CC)C1c1ccccc1 (stereo unspecified),4%,5%,16µM*,?
Nc1ccc(-c2nc3ccc(-c4nc5ccccc5o4)cc3[nH]2)cc1,-3%,32%,8.2µM*,15µM*
COc1ccc(-c2nnc3ccc(SC(C)C)nn23)cc1OC,3%,-1%,13µM*,10µM*
CCOC(=O)c1ccc(NC(=O)CSc2nc3sc(C(=O)O)c(C)c3c(=O)[nH]2)cc1,-1%,nt,-8%,-16%
CCc1ccc(NC(=O)c2ccc3[nH]c(C)c(C)c3c2)cc1,8%,-3%,-12%,-12%
Cc1ccc(N2CC(NC(=O)c3cc4ccccc4o3)CC2=O)cc1 (stereo unspecified),5%,1%,?,?
COc1cc(NC(=O)COCc2cc(-c3ccc4c(c3)OCO4)on2)cc(OC)c1,4%,-8%,?,?
CCOc1ccc(C2C3=C(CC(C)(C)CC3=O)N(CCCOC)C3=C2C(=O)CC(C)(C)C3)cc1OC,nt,-1%,4%,-15%
O=C(CN(C(=O)c1csnn1)c1ccc(Cl)cc1)NCCc1ccccc1,9%,nt,-1%,5%
CN(C)c1ncnc2ccc(-c3cccc(NS(C)(=O)=O)c3)cc12,nt,nt,16µM*,21µM*
COc1ccccc1/C=C/C(=O)NCC(=O)N/N=C/c1ccccc1,4%,-21%,6%,3%
Cc1cc(NC(=O)CN(C)S(=O)(=O)c2ccc3c(c2)CCCC(=O)N3)ccc1Br,3%,0%,nt,nt
CC1=C(C(=O)Nc2ccccc2)C(c2ccccc2C)n2nc(SCC(=O)c3ccc(C)cc3)nc2N1 (stereo unspecified),-3%,?,18µM*,5.8µM*
COC(=O)[C@@H]1CCCN1C(=O)c1c(OC)cc(=O)n2c1CCN(Cc1ccc3cccnc3c1)CC2,nt,nt,-4%,0%
COCCNC(=O)C1CCCN(S(=O)(=O)c2cccc3nsnc23)C1 (stereo unspecified),14%,nt,-2%,-3%
